Results: PubChem BioAssay
Active and inactive are the calls of the source.

How the values were obtained:
[1] = system: Plasmodium falciparum Sir2 (PF13_0152, Sir2A); test: pfSir2 binders on small-molecule microarrays, primary screen, biochemical, small-molecule microarray, 635 nm fluorescence (AID 1098); conditions: small-molecule microarray binding, fluorescence 635 nm; higher = more signal;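 note: score merges spot fluorescence intensity with its signal-to-noise ratio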
[2] = small-molecule microarray binders of probe aDKK1, primary screen, biochemical, biotinylated probe, 635/667 nm fluorescence (AID 1099); conditions: higher = more signal;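 note: score merges 667nm spot fluorescence with signal to noise across triplicate slides; reference of the scale not given here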
[3] = small-molecule microarray binders of probe aCHRDL2, primary screen, biochemical, biotinylated probe, 635/667 nm fluorescence (AID 1100); conditions: higher = more signal
[4] = splicing luciferase reporter signal modulators, primary screen, spliceosome inhibition project, cell-based, HEK293, splice +/- reporter (AID 1101); conditions: luminescence, 24 h, higher = more signal, called active from +8 up or from −8 down;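 note: HEK293 cells carrying a splicing-competent luciferase reporter gene; test concentration not given here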
[5] = biological target: Fibroblast growth factor 10 (Homo sapiens) (UniProt O15520); test: FGF10 binders on small-molecule microarrays, primary screen, biochemical, small-molecule microarray, 635 nm fluorescence (AID 1102); conditions: FGF10 binding, fluorescence 635 nm, higher = more signal
[6] = system: glycogen synthase kinase-3 (GSK3A per assay name; protocol says GSK3B); test: GSK3 binders on small-molecule microarrays, primary screen, biochemical, small-molecule microarray, 635 nm fluorescence, GSK3A (AID 1103); conditions: small-molecule microarray binding, fluorescence 635 nm; higher = more signal; note: the record names both GSK3A and GSK3B
[7] = biological target: Epidermal growth factor receptor (Homo sapiens) (UniProt P00533); test: EGFR binders on small-molecule microarrays, primary screen, biochemical, small-molecule microarray, 635 nm fluorescence (AID 1104); conditions: EGFR binding, higher = more signal;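 note: score merges 667 nm emission intensity with spot signal to noise over triplicate slides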
[8] = biological target: Follistatin-related protein 3 (Homo sapiens) (UniProt O95633); test: FSTL3 binders on small-molecule microarrays, primary screen, biochemical, small-molecule microarray, 635 nm fluorescence (AID 1105); conditions: FSTL3 binding, higher = more signal;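 note: score merges emission near 667 nm and signal to noise per printed spot across three slides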
[9] = biological target: Dickkopf-related protein 1 (Homo sapiens) (UniProt O94907); test: DKK1 binders on small-molecule microarrays, primary screen, biochemical, small-molecule microarray, 635 nm fluorescence scan (AID 1106); conditions: DKK1 binding, higher = more signal;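 note: score merges emission near 667 nm with signal to noise over three replicate slides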
[10] = system: Inhibin beta A chain (activin A); test: INHBA (activin A) binders on microarrays, primary screen, biochemical, small-molecule microarray, 635 nm fluorescence scan (AID 1107); conditions: small-molecule microarray binding, higher = more signal;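 note: mouse activin A protein probed at 4.33 µg/mL on printed slides; score merges bound-protein fluorescence near 667 nm with spot signal-to-noise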

Sequence of Fibroblast growth factor 10 (Homo sapiens) (O15520 whole entry, looked up): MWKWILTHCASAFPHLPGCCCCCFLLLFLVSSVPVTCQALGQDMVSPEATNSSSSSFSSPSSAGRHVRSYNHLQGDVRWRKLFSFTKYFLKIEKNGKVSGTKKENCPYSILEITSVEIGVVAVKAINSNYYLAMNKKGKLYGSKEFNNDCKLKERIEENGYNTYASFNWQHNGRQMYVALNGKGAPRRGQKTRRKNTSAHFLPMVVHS
Sequence of Follistatin-related protein 3 (Homo sapiens) (O95633 whole entry, looked up): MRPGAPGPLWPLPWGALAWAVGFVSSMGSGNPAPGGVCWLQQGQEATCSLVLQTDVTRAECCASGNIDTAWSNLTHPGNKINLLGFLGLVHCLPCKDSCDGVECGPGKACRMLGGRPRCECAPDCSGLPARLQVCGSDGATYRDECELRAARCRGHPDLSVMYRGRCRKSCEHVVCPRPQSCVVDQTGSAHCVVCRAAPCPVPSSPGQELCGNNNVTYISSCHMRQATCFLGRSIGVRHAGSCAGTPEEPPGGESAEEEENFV
Sequence of Epidermal growth factor receptor (Homo sapiens) (P00533 whole entry, looked up): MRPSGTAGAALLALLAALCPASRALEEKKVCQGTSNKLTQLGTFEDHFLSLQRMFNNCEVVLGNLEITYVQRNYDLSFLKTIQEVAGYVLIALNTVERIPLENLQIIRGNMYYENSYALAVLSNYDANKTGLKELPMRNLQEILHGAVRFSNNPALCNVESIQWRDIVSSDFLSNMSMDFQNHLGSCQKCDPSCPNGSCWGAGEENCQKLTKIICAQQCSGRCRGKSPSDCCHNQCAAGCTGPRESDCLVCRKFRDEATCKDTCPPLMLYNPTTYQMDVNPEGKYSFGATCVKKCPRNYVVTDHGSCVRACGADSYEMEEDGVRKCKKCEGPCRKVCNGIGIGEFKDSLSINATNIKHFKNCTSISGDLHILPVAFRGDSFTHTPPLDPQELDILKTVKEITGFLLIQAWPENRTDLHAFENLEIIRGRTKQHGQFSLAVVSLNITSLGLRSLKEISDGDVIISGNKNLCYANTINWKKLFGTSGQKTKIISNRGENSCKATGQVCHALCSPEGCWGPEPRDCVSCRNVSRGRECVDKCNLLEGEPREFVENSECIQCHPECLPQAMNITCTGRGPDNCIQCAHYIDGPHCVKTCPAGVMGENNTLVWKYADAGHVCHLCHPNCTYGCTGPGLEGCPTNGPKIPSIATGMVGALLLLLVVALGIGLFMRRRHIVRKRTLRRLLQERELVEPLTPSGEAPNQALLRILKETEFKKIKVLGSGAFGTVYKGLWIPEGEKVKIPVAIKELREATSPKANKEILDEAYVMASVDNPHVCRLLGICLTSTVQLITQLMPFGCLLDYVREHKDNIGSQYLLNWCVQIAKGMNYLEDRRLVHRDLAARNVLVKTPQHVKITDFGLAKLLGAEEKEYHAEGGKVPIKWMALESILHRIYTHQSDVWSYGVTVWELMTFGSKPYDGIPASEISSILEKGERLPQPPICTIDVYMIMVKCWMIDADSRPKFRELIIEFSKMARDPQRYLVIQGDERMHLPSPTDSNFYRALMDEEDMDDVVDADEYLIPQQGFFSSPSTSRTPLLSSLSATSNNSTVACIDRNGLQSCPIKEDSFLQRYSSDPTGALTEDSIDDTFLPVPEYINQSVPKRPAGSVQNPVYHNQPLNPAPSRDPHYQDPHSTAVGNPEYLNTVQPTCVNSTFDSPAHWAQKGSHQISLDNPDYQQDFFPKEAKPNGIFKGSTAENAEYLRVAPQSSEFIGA
Sequence of Dickkopf-related protein 1 (Homo sapiens) (O94907 whole entry, looked up): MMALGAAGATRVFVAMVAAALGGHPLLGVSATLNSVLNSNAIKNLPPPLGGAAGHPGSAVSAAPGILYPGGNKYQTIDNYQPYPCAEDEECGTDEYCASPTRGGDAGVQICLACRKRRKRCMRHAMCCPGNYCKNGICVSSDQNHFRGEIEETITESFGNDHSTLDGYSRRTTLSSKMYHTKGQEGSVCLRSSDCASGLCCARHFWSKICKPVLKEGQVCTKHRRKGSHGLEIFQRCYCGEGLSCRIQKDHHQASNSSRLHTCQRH

Row | Structure (SMILES) | composite z-score [1] | composite z-score [2] | composite z-score [3] | z-score [4] | composite z-score [5] | composite z-score [6] | composite z-score [7] | composite z-score [8] | composite z-score [9] | composite z-score [10]
1 | COCCOC(=O)N1C(=O)[C@@]2(c3cc(C#CC4(O)CCCCCC4)ccc31)[C@H](c1ccc(O)cc1)N1[C@H](c3ccccc3)[C@H](c3ccccc3)OC(=O)[C@H]1[C@@H]2C(=O)N1CCc2cc(OC)c(OC)cc2C1 | 1.23 | -0.226 | 0.687 | -0.597 (inactive) | -0.681 | -0.32 | -0.705 | -1.15 | -0.591 | 0.0107
2 | CC(C)C[C@@H]1NC(=O)[C@@H]2C[C@H](C(=O)NCCCCN(C)C)[C@H](c3ccc(O)cc3)N2C1=O | 0.791 | 0.147 | 0.874 | 0.619 (inactive) | -1.42 | -0.439 | -1.29 | -0.401 | -0.283 | -0.134
3 | CCCC[C@@H]1C[C@H]1[C@@H](NC(=O)c1ccco1)c1ccccc1 | -1.69 | -0.145 | 1.01 | 0.00344 (inactive) | -1.01 | -1.31 | -2.01 | -1.63 | -2.05 | 0.735
4 | Cn1c2c(c3ccccc31)C(=O)C1NC2C=CC1(C)C(=O)OCc1ccccc1 (stereo not given) | 1.15 | 0.347 | 1.26 | 0.167 (inactive) | -0.667 | -0.788 | -1.57 | -1.58 | -2.53 | 0.674
5 | C=C(C(=O)CC[C@@H](OC(C)=O)c1ccc(OCCO)cc1)C(C)C | 0.167 | -0.0523 | 0.104 | 1.02 (inactive) | 1.57 | -0.117 | -0.544 | -0.152 | -0.207 | 0.815
6 | O=C1OCCC=C[C@H]2OC34C=CCN(CCN5CCOCC5)C(=O)[C@H]3N(CCO)C(=O)[C@@H]4C12 (stereo not given in full) | -0.378 | -0.507 | -0.771 | -0.197 (inactive) | 0.217 | -0.594 | -0.803 | -0.0836 | 0.794 | 0.612
7 | [N-]=[N+]=NCc1ccccc1[C@@H]1OC(c2ccc(OCCCO)cc2)=N[C@]1(Cc1ccccc1)C(=O)O | 1.03 | 0.175 | 0.917 | -0.013 (inactive) | 0.661 | 0.294 | -0.321 | -0.086 | -0.617 | 1.2
8 | COCCOC(=O)N1C(=O)[C@@]2(c3cc(C#Cc4ccc(OC)cc4)ccc31)[C@H](c1ccc(OCCO)cc1)N1[C@H](c3ccccc3)[C@H](c3ccccc3)OC(=O)[C@H]1[C@@H]2C(=O)N1CCc2cc(OC)c(OC)cc2C1 | 1.41 | -0.126 | -0.227 | -0.355 (inactive) | 0.812 | 1.12 | 0.463 | 1.3 | 0.435 | 0.273
9 | C=CCC(OC(C)=O)[C@@H]1[C@@H](N(Cc2ccc(-c3cccc(C(F)(F)F)c3)o2)C(=O)Cc2ccc(OC)cc2)c2cc(OCCCO)ccc2N1C(=O)Cc1ccc(OC)cc1 (stereo not given in full) | 0.294 | -0.22 | 0.373 | -1.94 (inactive) | -0.593 | -1.7 | -0.719 | -0.391 | -0.227 | 0.925
10 | COCCOC(=O)N1C(=O)[C@@]2(c3cc(C#Cc4ccc(OC)cc4)ccc31)[C@H](c1ccc(O)cc1)N1[C@H](c3ccccc3)[C@H](c3ccccc3)OC(=O)[C@H]1[C@@H]2C(=O)N1CCN(c2ncccn2)CC1 | 0.408 | -0.544 | 0.245 | 0.477 (inactive) | 0.735 | -0.0597 | 0.375 | 0.85 | 0.355 | 0.349
11 | O=C(NCc1ccccc1)[C@@H]1c2ccccc2C(=O)N(C2CCCCC2)[C@H]1c1ccc(CO)cc1 | 0.88 | -0.709 | 0.0028 | 0.365 (inactive) | 0.686 | 0.0662 | -0.241 | 0.707 | -0.327 | -0.224
12 | O=C(CS)NCCCCCNC(=O)[C@H]1C[C@H]2C(=O)N[C@@H](Cc3ccccc3)C(=O)N2[C@H]1c1cccc(OCCO)c1 | 1.4 | 0.185 | 0.373 | 0.101 (inactive) | 1.41 | 1.36 | 0.98 | 1.42 | 1.61 | 0.597
13 | CCCCCCCCCCC(O)C1C=CC2C(=O)N(c3ccccc3)C(=O)C2N1Nc1ccc([N+](=O)[O-])cc1 (stereo not given) | 1.34 | -0.101 | 0.584 | 0.823 (inactive) | 0.668 | 1.29 | 0.352 | 1.01 | 0.0052 | 0.559
14 | CC(C)[C@H]1COC(=O)N1C(=O)[C@H]1[C@@H](c2ccccc2)N(c2ccccc2)O[C@@H]1C | 0.22 | -0.139 | -0.273 | 0.145 (inactive) | 0.521 | 0.474 | 0.218 | 1.04 | 0.517 | 0.264
15 | C=C(COC)C(=O)CC[C@H](OC(=O)c1cccnc1)c1ccccc1OCCO | 1.25 | 0.224 | 0.561 | 0.193 (inactive) | 1.12 | 0.844 | 0.471 | 1.27 | 0.559 | 1.22
16 | COc1ccc([Si](C)(C)[C@@H]2[C@@H](CCO)O[C@]3(C(=O)N(Cc4ccccc4)c4ccc(N(C=O)c5ccccc5)cc43)[C@H]2C)cc1 | 0.622 | -0.185 | -0.025 | -1.1 (inactive) | 0.454 | -0.141 | 0.012 | -0.0895 | 0.169 | 0.328
17 | COc1ccc(C#Cc2ccc3c(c2)[C@]2(C(=O)N3)[C@H](C(=O)N3CCN(c4ncccn4)CC3)[C@H]3C(=O)O[C@H](c4ccccc4)[C@H](c4ccccc4)N3[C@@H]2c2ccc(O)cc2)cc1 | 0.707 | -0.015 | 0.612 | -0.73 (inactive) | 0.557 | 0.967 | 0.366 | 0.743 | 0.353 | 0.536

Row | Structure (SMILES) | composite z-score [1] | composite z-score [2] | composite z-score [3] | z-score [4] | composite z-score [5] | composite z-score [6] | composite z-score [7] | composite z-score [8] | composite z-score [9] | composite z-score [10]
18 | CN1C(=O)C2C=CC(C(O)C=Cc3ccc([N+](=O)[O-])cc3)N(N3CCCCC3)C2C1=O (stereo not given) | 1.38 | 1.6 | 1.34 | 1.47 (inactive) | 0.928 | 1.28 | 0.726 | 1.1 | 0.256 | 1.35
19 | C=CCN1Cc2ccccc2C[C@]2(N=C(c3ccc(OCCCO)cc3)O[C@@H]2c2ccccc2)C1=O | 0.761 | -0.0119 | 0.311 | -1.44 (inactive) | 1.08 | 1.29 | 0.734 | 1.25 | 0.838 | 1.31
20 | CN1C(=O)C2C=CC(C(O)C(C)(C)C)N(Nc3ccccc3)C2C1=O (stereo not given) | 1.24 | -0.108 | 0.211 | 1.06 (inactive) | -0.0353 | -0.0258 | -0.639 | -0.543 | -0.406 | 0.941
21 | CC[C@@H]1C=C(C(=O)O)[C@H](c2ccc(C(C)C)cc2)N1S(=O)(=O)c1ccc(C)cc1 | 1.25 | 1.1 | 0.86 | -0.0593 (inactive) | 1.08 | 1.15 | 0.001 | 1.18 | -0.172 | 0.769
22 | C=C(C(=O)CC[C@H](OC(=O)c1cccnc1)c1ccccc1OCCO)C(C)C | 1.14 | -0.109 | -0.0641 | 3.21 (inactive) | 1.56 | 0.98 | 1.25 | 1.13 | 0.962 | 1.11
23 | O[C@@H](Cc1ccccc1)[C@@H](/C=C/c1ccccc1)NCc1ccccc1Br | -1.01 | 0.151 | 1.16 | 0.761 (inactive) | -1.98 | -1.45 | -1.37 | -2.06 | -1.42 | 0.52
24 | CN1C(=O)C2C=CC(C(O)c3ccccc3)N(NC(=O)OC(C)(C)C)C2C1=O (stereo not given) | 0.782 | 0.153 | 0.455 | 1.54 (inactive) | 0.35 | 0.459 | -0.043 | -0.0889 | -0.237 | 0.375
25 | COC(=O)[C@@]1(Cc2ccc(F)cc2)[C@H]2c3cc(C(=O)N(C)C)n(CCc4c[nH]c5ccc(OC)cc45)c3C[C@H]2CN1C(=O)c1ccccc1 | -0.138 | 1.76 | 1.31 | -2.71 (inactive) | -0.162 | 0.27 | -0.446 | -0.108 | -1.73 | 0.812
26 | C=CCC(OC(C)=O)[C@@H]1[C@@H](N(Cc2ccc(-c3ccccc3)cc2)C(=O)c2ccc(C)cc2)c2cc(OCCCO)ccc2N1C(=O)Cc1ccc(OC)cc1 (stereo not given in full) | 1.36 | -0.0745 | -0.216 | -1.03 (inactive) | 0.191 | -0.159 | 0.0485 | 0.0762 | 0.22 | 1.23
27 | C=CCNC(=O)[C@@H]1[C@H]2C(=O)O[C@H](c3ccccc3)[C@H](c3ccccc3)N2[C@H](c2ccccc2OCCO)[C@@]12C(=O)N(C(=O)OCCOC)c1ccc(C#CCC(C(=O)OC)C(=O)OC)cc12 | 1.89 | 2 | 1.09 | -0.235 (inactive) | 1.43 | 1.31 | 1.25 | 1.5 | 1.34 | 1.33
28 | CC(C)NC(=O)[C@@]1(c2ccc([N+](=O)[O-])cc2)CC(=O)N(C(C)C)[C@@H]1c1ccc(CO)cc1 | -0.277 | -0.247 | 1.07 | -0.64 (inactive) | -0.907 | -0.153 | -0.761 | -0.867 | -1.56 | -1.45
29 | COC(=O)[C@@]1(Cc2ccccc2)[C@H]2c3cc(C(=O)N(C)C)n(Cc4cc(F)c(F)c(F)c4)c3C[C@H]2CN1C(=O)c1ccccc1 | 1.47 | 0.375 | 1.22 | -3.26 (inactive) | 0.86 | -0.629 | 0.0296 | 0.521 | -0.818 | 0.748
30 | NC(=O)NCC#Cc1ccc2c(c1)[C@]1(C(=O)N2)[C@H](c2ccccc2OCCO)N2[C@H](c3ccccc3)[C@H](c3ccccc3)OC(=O)[C@H]2[C@@H]1C(=O)N1CCCCCCC1 | 1.68 | 2.88 | 1.73 | -0.308 (inactive) | 0.91 | 1.35 | 1.42 | 1.6 | 1.26 | 1.88
31 | CN1C(=O)C2C(C1=O)C1C=C(c3ccc(CO)cc3)C2C(C2CC2)N1Cc1cc2c(cc1Br)OCO2 (stereo not given) | 1.65 | 0.0878 | 0.886 | 0.0287 (inactive) | 0.966 | 1.14 | 0.482 | 1.22 | 0.334 | 1.22
32 | O=C(NCC(O)CO)[C@]1(CCS(=O)(=O)c2ccccc2)N=C(c2ccc(OCCCO)cc2)O[C@@H]1c1ccccc1 (stereo not given in full) | 1.11 | 1.28 | 1.34 | 0.833 (inactive) | 0.305 | 0.516 | -0.498 | -0.365 | -0.868 | 0.529
33 | C=C[C@H](OC)[C@@H](OC(=O)Nc1ccc(SC)cc1)c1ccc(OCCO)cc1 | 1.08 | 0.242 | 0.796 | -1.96 (inactive) | 0.141 | 0.0735 | -0.196 | -0.275 | 0.155 | -0.176
